Laboratory results published in PubChem BioAssay (NCATS).
Results filed as inconclusive are left out. The source made the active and inactive calls. Calls follow the shape of the dose curve; as a rule, active = well fitted curve in the direction sought with a large enough effect; inconclusive = small, poorly fitted or top-dose-only effect, or another doubt; inactive = no such curve, though single readings can be large; an effect the other way counts as inactive or inconclusive.

Tests used:
[1] = Quantitative High-Throughput drug screen in 47 multiple myeloma cell lines against the NCATS MIPE library collection: KMM1_JCRB cell viability assay (AID 1918960); also: nearly all actives have a fitted effect of over 30% in size; also: potency is read from the fitted curve at half-maximal effect
Summary of the method: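 ATP readout (CellTiter-Glo), 48 h drug incubation, 37 °C/5% CO2, 500 cells per well; normalisation to DMSO (100%) and media-only (0%) controls.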

[2] = Quantitative High-Throughput drug screen in 47 multiple myeloma cell lines against the NCATS MIPE library collection: JIM3_ECACC cell viability assay (AID 1918963; also: nearly all actives have a fitted effect of over 35% in size; also: potency is read from the fitted curve at half-maximal effect)
Summary of the method: (§1)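 Inhibition of cell viability is measured here. Each line was plated at 500 cells per well, treated with MIPE 4.0 drugs, kept 48 hours at 37C, then assayed for ATP content by CellTiter-Glo luminescence.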

[3] = Quantitative High-Throughput drug screen in 47 multiple myeloma cell lines against the NCATS MIPE library collection: INA6_PLB cell viability assay (AID 1918965; also: nearly all actives have a fitted effect of over 55% in size; also: potency is read from the fitted curve at half-maximal effect)
Summary of the method: (§2)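 qHTS of the MIPE 4.0 collection: 500 myeloma cells/well, 48 h drug exposure at 37C in 5% CO2, then CellTiter-Glo for 5 min at room temperature before luminescence reading.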

[4] = Quantitative High-Throughput drug screen in 47 multiple myeloma cell lines against the NCATS MIPE library collection: H1112_PLB cell viability assay (AID 1918967; also: nearly all actives have a fitted effect of over 30% in size; also: potency is read from the fitted curve at half-maximal effect)
Summary of the method: (§3)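 Myeloma cells (500 per well) were exposed to MIPE 4.0 compounds by pin transfer and incubated 48 hours at 37C, 5% CO2. Viability was read as ATP by CellTiter-Glo luminescence, normalised to DMSO (100%) and media-only (0%) wells.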

[5] = Quantitative High-Throughput drug screen in 47 multiple myeloma cell lines against the NCATS MIPE library collection: KMS12PE_JCRB cell viability assay (AID 1918972); also: nearly all actives have a fitted effect of over 30% in size; also: potency is read from the fitted curve at half-maximal effect
Summary of the method: as §2

[6] = Quantitative High-Throughput drug screen in 47 multiple myeloma cell lines against the NCATS MIPE library collection: KMS26_JCRB cell viability assay (AID 1918975); also: nearly all actives have a fitted effect of over 45% in size; also: potency is read from the fitted curve at half-maximal effect
Summary of the method: (§4)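 We plated 500 myeloma cells per well, pinned in MIPE 4.0 compounds, and incubated for 48 hours at 37C. ATP was then quantified with CellTiter-Glo, with DMSO and media-only wells defining 100% and 0%.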

[7] = Quantitative High-Throughput drug screen in 47 multiple myeloma cell lines against the NCATS MIPE library collection: NCIH929_DSMZ cell viability assay (AID 1918978); also: nearly all actives have a fitted effect of over 35% in size; also: potency is read from the fitted curve at half-maximal effect
Summary of the method: (§5)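 Viability after 48 h drug exposure was measured as ATP-dependent luminescence. Cells, 500 per well, sat at 37 °C under 5% CO2; DMSO wells set 100%, media-only wells 0%.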

[8] = Quantitative High-Throughput drug screen in 47 multiple myeloma cell lines against the NCATS MIPE library collection: OCIMY1_PLB cell viability assay (AID 1918979); also: nearly all actives have a fitted effect of over 35% in size; also: potency is read from the fitted curve at half-maximal effect
Summary of the method: as §5

[9] = Quantitative High-Throughput drug screen in 47 multiple myeloma cell lines against the NCATS MIPE library collection: JIM1_ECACC cell viability assay (AID 1918964; also: potency is read from the fitted curve at half-maximal effect)
Summary of the method: as §3

[10] = Quantitative High-Throughput drug screen in 47 multiple myeloma cell lines against the NCATS MIPE library collection: KMS20_JCRB cell viability assay (AID 1918973); also: nearly all actives have a fitted effect of over 45% in size
Summary of the method: as §3

[11] = Quantitative High-Throughput drug screen in 47 multiple myeloma cell lines against the NCATS MIPE library collection: JJN3_DSMZ cell viability assay (AID 1918966; also: nearly all actives have a fitted effect of over 50% in size; also: potency is read from the fitted curve at half-maximal effect)
Summary of the method: as §3

[12] = Quantitative High-Throughput drug screen in 47 multiple myeloma cell lines against the NCATS MIPE library collection: Karpas25_ECACC cell viability assay (AID 1918968; also: nearly all actives have a fitted effect of over 35% in size; also: potency is read from the fitted curve at half-maximal effect)
Summary of the method: as §3

[13] = Quantitative High-Throughput drug screen in 47 multiple myeloma cell lines against the NCATS MIPE library collection: KMS27_JCRB cell viability assay (AID 1918970); also: nearly all actives have a fitted effect of over 30% in size; also: potency is read from the fitted curve at half-maximal effect
Summary of the method: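 CellTiter-Glo luminescence after 48 h drug exposure at 37 °C; 500 cells/well, 1536-well format, pin-tool compound addition; DMSO = 100%, media-only = 0% viability.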

[14] = Quantitative High-Throughput drug screen in 47 multiple myeloma cell lines against the NCATS MIPE library collection: KMS12BM_JCRB cell viability assay (AID 1918971); also: nearly all actives have a fitted effect of over 35% in size; also: potency is read from the fitted curve at half-maximal effect
Summary of the method: as §4

[15] = Quantitative High-Throughput drug screen in 47 multiple myeloma cell lines against the NCATS MIPE library collection: MOLP8_DSMZ cell viability assay (AID 1918977); also: nearly all actives have a fitted effect of over 45% in size; also: potency is read from the fitted curve at half-maximal effect
Summary of the method: as §5

[16] = Quantitative High-Throughput drug screen in 47 multiple myeloma cell lines against the NCATS MIPE library collection: MM1S_ATCC cell viability assay (AID 1918980); also: nearly all actives have a fitted effect of over 45% in size; also: potency is read from the fitted curve at half-maximal effect
Summary of the method: as §5

[17] = Quantitative High-Throughput drug screen in 47 multiple myeloma cell lines against the NCATS MIPE library collection: MM1R_ATCC cell viability assay (AID 1918981); also: nearly all actives have a fitted effect of over 35% in size; also: potency is read from the fitted curve at half-maximal effect
Summary of the method: as §5

[18] = Quantitative High-Throughput drug screen in 47 multiple myeloma cell lines against the NCATS MIPE library collection: MMM1_PLB cell viability assay (AID 1918976); also: nearly all actives have a fitted effect of over 35% in size
Summary of the method: as §5

[19] = Quantitative High-Throughput drug screen in 47 multiple myeloma cell lines against the NCATS MIPE library collection: Karpas417_ECACC cell viability assay (AID 1918961); details: Karpas417 myeloma viability, CellTiter-Glo ATP luminescence, 48 h; viability (% of DMSO): at 45.8 µM (top of the series); also: potency is read from the fitted curve at half-maximal effect
Summary of the method: as §2

[20] = Quantitative High-Throughput drug screen in 47 multiple myeloma cell lines against the NCATS MIPE library collection: KHM11_PLB cell viability assay (AID 1918962); also: nearly all actives have a fitted effect of over 35% in size; also: potency is read from the fitted curve at half-maximal effect
Summary of the method: as §1

Measured: Potency

OC(Cn1cncn1)(Cn1cncn1)c1ccc(F)cc1F
inactive: [1] | [2] | [3] | [4] | [5] | [6] | [7] | [8]

O=S(=O)(c1cccc2cnccc12)N1CCCNCC1
inactive: [1] | [5]

N[C@@H](Cc1ccc(O)c(O)c1)C(=O)O
inactive: [1] | [2] | [9] | [4] | [5] | [10] | [7]

CCCCS(=N)(=O)CCC(N)C(=O)O (stereo not drawn)
not listed: [3] | [4] | [9] | [10] | [17] | [18] | [19] | [20]
inactive: all other assays above

CC1=NN(c2ccccc2)C(=O)C1
active: [3] 13.2 µM
inactive: [1] | [2] | [9] | [4] | [13] | [6] | [15] | [8] | [16] | [17]

Cc1nnc(NS(=O)(=O)c2ccc(N)cc2)s1
active: [1] 1.18 µM | [3] 9.35 µM | [13] 1.05 µM | [5] 1.32 µM | [16] 2.64 µM | [17] 18.7 µM
inactive: [2] | [18] | [7] | [8]

Cc1ncc([N+](=O)[O-])n1CCO
inactive: [1] | [2] | [3] | [11] | [4] | [12] | [13] | [5] | [15] | [7] | [17]

C[C@]12C=CC(=O)C=C1CC[C@@H]1[C@@H]2C(=O)C[C@@]2(C)[C@H]1CC[C@]2(O)C(=O)CO
inactive: [1] | [2] | [3] | [14] | [5] | [6] | [7] | [8] | [16]

NS(=O)(=O)c1cc2c(cc1Cl)NC(C(Cl)Cl)NS2(=O)=O (stereo not drawn)
inactive: [1] | [2] | [9] | [4] | [12] | [13] | [5] | [15] | [7]

COc1ccc(C(=O)CC(=O)c2ccc(C(C)(C)C)cc2)cc1
active: [1] 7.43 µM | [11] 0.935 µM | [4] 7.43 µM | [12] 2.35 µM | [13] 3.32 µM | [14] 2.35 µM | [5] 5.26 µM | [6] 7.43 µM | [7] 1.32 µM | [16] 1.05 µM | [17] 2.35 µM

CN1CCN(c2c(F)cc3c(=O)c(C(=O)O)cn(CCF)c3c2F)CC1
inactive: [1] | [2] | [12] | [13] | [5] | [15] | [7] | [17]

COc1ccc(-c2ccc3cc(C(=O)O)ccc3c2)cc1C12CC3CC(CC(C3)C1)C2
active: [14] 2.35 µM | [16] 5.26 µM
inactive: [1] | [2] | [3] | [4] | [13] | [5] | [6] | [7] | [8]

NC(=O)N1c2ccccc2CC(=O)c2ccccc21
inactive: [1] | [2] | [9] | [4] | [13] | [5] | [10] | [6] | [15] | [7]

O=C(O)C1CCCN(CCC=C(c2ccccc2)c2ccccc2)C1 (stereo not drawn)
inactive: [1] | [3] | [13] | [6] | [18] | [7]
active: [15] 5.9 nM | [16] 9.35 µM

CC(C)OC(=O)OCOP(=O)(CO[C@H](C)Cn1cnc2c(N)ncnc21)OCOC(=O)OC(C)C
active: [1] 20.9 µM | [2] 16.6 µM | [11] 18.7 µM | [12] 14.8 µM | [14] 7.43 µM | [16] 23.5 µM

CN(C)CCc1c[nH]c2ccc(C[C@H]3COC(=O)N3)cc12
inactive: [2] | [9] | [4] | [12] | [13] | [14] | [6] | [7] | [8] | [17]
active: [19] 3.72 µM | [3] 13.2 µM

COc1ncnc(NS(=O)(=O)c2ccc(N)cc2)c1OC
active: [16] 23.5 µM
not listed: [1] | [5] | [9] | [10] | [11] | [12] | [18]
inactive: all other assays above

O=C(O)c1cn(C2CC2)c2cc(N3CCNCC3)c(F)cc2c1=O
inactive: [1] | [2] | [9] | [11] | [4] | [5] | [15] | [7] | [17]

NC(=O)c1cccc(N)c1
active: [7] 16.6 µM
inactive: [1] | [2] | [3] | [4] | [5] | [10] | [6] | [17]

CCn1cc(C(=O)O)c(=O)c2cc(F)c(N3CCN(C)CC3)cc21
active: [14] 2.64 µM
inactive: [19] | [2] | [12] | [13] | [5] | [6] | [15] | [7]

COC(=O)Nc1nc2ccc(C(=O)c3ccccc3)cc2[nH]1
active: [2] 2.96 µM | [3] 1.18 µM | [11] 2.64 µM | [4] 2.64 µM | [12] 3.72 µM | [14] 1.48 µM | [6] 8.33 µM | [7] 3.72 µM | [8] 833 nM | [16] 3.72 µM

CCN(C)C(=O)Oc1cccc([C@H](C)N(C)C)c1
inactive: [2] | [9] | [3] | [4] | [12] | [5] | [15] | [7] | [16]

O=NN(CCCl)C(=O)NC1CCCCC1
inactive: [20] | [2] | [9] | [13] | [14] | [6] | [15] | [7] | [16]

CCN(CC)CC#CCOC(=O)C(O)(c1ccccc1)C1CCCCC1 (stereo not drawn)
inactive: [2] | [4] | [14] | [15] | [7] | [17]
active: [5] 26.4 µM

CC(C)(C)NC(=O)[C@H]1CC[C@H]2[C@@H]3CC[C@H]4NC(=O)C=C[C@]4(C)[C@H]3CC[C@]12C
inactive: [9] | [14] | [8]
active: [20] 1.18 µM | [2] 4.18 µM | [3] 0.833 µM | [4] 1.18 µM | [12] 0.662 µM | [5] 20.9 µM | [6] 2.96 µM | [7] 0.296 µM | [16] 0.264 µM

CN1CCCC(n2nc(Cc3ccc(Cl)cc3)c3ccccc3c2=O)CC1 (stereo not drawn)
active: [20] 6.62 µM | [2] 14.8 µM | [3] 1.32 µM | [11] 2.96 µM | [4] 1.87 µM | [12] 1.32 µM | [14] 4.18 µM | [6] 3.72 µM | [7] 0.935 µM | [16] 0.662 µM | [17] 2.35 µM

CC(C)(Sc1cc(C(C)(C)C)c(O)c(C(C)(C)C)c1)Sc1cc(C(C)(C)C)c(O)c(C(C)(C)C)c1
active: [3] 4.69 µM | [16] 4.18 µM
inactive: [19] | [11] | [13] | [14] | [6] | [15] | [17]

Cc1ccnc2c1NC(=O)c1cccnc1N2C1CC1
active: [13] 1.87 µM | [16] 4.69 µM
inactive: [9] | [11] | [14] | [5] | [6] | [15] | [17]

CCC(=O)O[C@]1(C(=O)CCl)[C@@H](C)C[C@H]2[C@@H]3CCC4=CC(=O)C=C[C@]4(C)[C@@]3(F)[C@@H](O)C[C@@]21C
inactive: [20] | [2] | [6] | [15] | [7] | [17]
active: [14] 14.8 µM | [5] 16.6 µM

CC1CC2C3CCC4=CC(=O)C=C[C@]4(C)[C@@]3(F)[C@@H](O)C[C@]2(C)[C@@]1(O)C(=O)CO (stereo partly drawn)
inactive: [2] | [4] | [13] | [17]
active: [20] 0.833 µM | [9] 2.3 nM | [12] 0.209 µM | [15] 935 nM | [7] 0.0526 µM | [16] 0.59 µM

COc1cnc(NS(=O)(=O)c2ccc(N)cc2)nc1
inactive: [2] | [4] | [6] | [15] | [8] | [17]
active: [19] 11.8 µM | [5] 14.8 µM | [16] 29.6 µM
